Assay results as given in PubChem BioAssay AID1345085 (National Center for Advancing Translational Sciences (NCATS), 2018).
Inconclusive results are not listed. Values without a mark were called inactive. Calls of active or inactive are those of the source. Calls follow the shape of the dose curve; as a rule, active = well fitted cell-killing curve with a large enough effect; inconclusive = small, poorly fitted or top-dose-only effect, or effect the other way; inactive = no such curve, though single readings can be large or run the other way.

test system: JEG-3; assay: Confirmatory qHTS for gynecologic anti-cancer compounds from libraries of approved drugs and bioactive compounds; conditions: gynecologic cancer cell panel viability, ATPlite luminescence, 48 h; series mostly up to 57.6 µM; also: nearly all actives have a fitted effect of over 55% in size
Outline: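 Cells (1,000/well) plated 16 h, then exposed 48 h at 37 °C to 11 concentrations (1:3) from 57.5 uM to 0.977 nM. Viability by ATPlite luminescence after 15 min; IC50 derived, with HEK 293T used for selectivity index.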
% is scaled to controls: 0 for no effect and ±100 for the full control effect; potency is read from the fitted curve at half-maximal effect.

| SMILES | Potency | activity change, negative = viability loss |
| --- | --- | --- |
| C1CCC(C(CC2CCCCN2)C2CCCCC2)CC1 (configuration not stated) | 27.3 µM (active) | – |
| CC[C@@]1(O)C(=O)OCc2c1cc1n(c2=O)Cc2cc3cc(O)ccc3nc2-1 | 0.217 µM (active) | – |
| O=C(Nc1cn[nH]c1-c1nc2ccc(CN3CCOCC3)cc2[nH]1)NC1CC1 | 12.2 µM (active) | – |
| O=c1[nH]c(=O)n([C@H]2C[C@H](O)[C@@H](CO)O2)cc1Br | inactive | – |
| CO[C@@]12[C@H](COC(N)=O)C3=C(C(=O)C(C)=C(N)C3=O)N1C[C@@H]1N[C@@H]12 | inactive | – |
| O=C(NCC(O)CO)c1ccncc1Nc1ccc(I)cc1F (configuration not stated) | inactive | – |
| CN(C)C/C=C/C(=O)Nc1cc2c(Nc3ccc(F)c(Cl)c3)ncnc2cc1OC1CCOC1 (configuration not stated) | 19.3 µM (active) | – |
| CCC1C(=O)N(C)c2cnc(Nc3ccc(C(=O)NC4CCN(C)CC4)cc3OC)nc2N1C1CCCC1 (configuration not stated) | 0.0153 µM (active) | – |
| Cc1ccc(C(=O)N(CCCN)C(c2oc3cc(Cl)ccc3c(=O)c2Cc2ccccc2)C(C)C)cc1 (configuration not stated) | 0.109 µM (active) | – |
| COc1cc2c(c(OC)c1OC)-c1ccc(OC)c(=O)cc1[C@@H](NC(C)=O)CC2 | 0.178 µM (active) | – |
| Cn1cc(-c2ccc3ncc(Cc4ccc5ncccc5c4)n3n2)cn1 | inactive | – |
| CCCCc1oc2ccc(NS(C)(=O)=O)cc2c1C(=O)c1ccc(OCCCN(CCCC)CCCC)cc1 | 27.3 µM (active) | – |
| N=C(N)c1ccc(OCCCCCOc2ccc(C(=N)N)cc2)cc1 | 3.43 µM (active) | – |
| CC(Oc1cc(-n2cnc3ccc(CN4CCN(C)CC4)cc32)sc1C(N)=O)c1ccccc1C(F)(F)F (configuration not stated) | 1.93 µM (active) | – |
| CC(C)Oc1ccc2c(=O)c(-c3ccccc3)coc2c1 | 24.3 µM (active) | – |
| CC(C)(C)C(=O)OCOP(=O)(COCCn1cnc2c(N)ncnc21)OCOC(=O)C(C)(C)C | 2.43 µM (active) | – |

| SMILES | Potency | activity change, negative = viability loss |
| --- | --- | --- |
| Nc1ccc(-c2ccc3ncc4ccc(=O)n(-c5cccc(C(F)(F)F)c5)c4c3c2)cn1 | 2.43 µM (active) | – |
| Cc1nc(N)nc(N)c1-c1ccc(Cl)c(Cl)c1 | 17.2 µM (active) | – |
| NC(=O)c1ccc2nc(-c3ccc(Oc4ccc(Cl)cc4)cc3)[nH]c2c1 | 21.7 µM (active) | – |
| Cc1nc(Nc2n[nH]c3c2CN(C(=O)NC(CN(C)C)c2ccccc2)C3(C)C)c2sccc2n1 (configuration not stated) | 0.544 µM (active) | – |
| CN(NC(=O)CC(=O)NN(C)C(=S)c1ccccc1)C(=S)c1ccccc1 | 0.109 µM (active) | – |
| CCS(=O)(=O)c1cccc(-c2cc(C(=O)NC3CCN(C)CC3)c(C)c3[nH]c4ncc(C)cc4c23)c1 | 2.67 µM (active) | – |
| Cc1cnc(Nc2cccc(CN3CCOCC3)c2)nc1Nc1cccc(S(=O)(=O)NC(C)(C)C)c1 | 17.2 µM (active) | – |
| CC[C@]1(O)C[C@H]2CN(CCc3c([nH]c4ccccc34)[C@@](C(=O)OC)(c3cc4c(cc3OC)N(C=O)[C@H]3[C@@](O)(C(=O)OC)[C@H](OC(C)=O)[C@]5(CC)C=CCN6CC[C@]43[C@@H]65)C2)C1 | 0.193 µM (active) | – |
| COc1ccc(OC)c(-c2nnc3ccc(-c4ccc(OC)c(O[C@@H]5CCOC5)c4)nn23)c1 | 4.85 µM (active) | – |
| CNC(=O)c1nn(C)c2c1C(C)(C)Cc1cnc(Nc3ccc(N4CCN(C)CC4)cc3)nc1-2 | 6.85 µM (active) | – |
| Fc1cc(-c2cccc3ncc(-c4cnn(C5CCNCC5)c4)nc23)cc(F)c1CN1CCOCC1 | 30.6 µM (active) | – |
| Cc1cnc(CNC(=O)c2c(=O)c3ccc(N4CCCN(C)CC4)nc3n3c2sc2ccccc23)cn1 | – | -17.5% [at 10.6 µM] |
| Nc1ccccc1NC(=O)c1ccc(CNC(=O)OCc2cccnc2)cc1 | 3.85 µM (active) | – |
| COc1cc(N2CCC(N3CCN(C)CC3)CC2)ccc1Nc1ncc(Cl)c(Nc2ccccc2S(=O)(=O)C(C)C)n1 | 19.3 µM (active) | – |
| CCC1=CC2CN(C1)Cc1c([nH]c3ccccc13)[C@@](C(=O)OC)(c1cc3c(cc1OC)N(C)[C@H]1[C@@](O)(C(=O)OC)[C@H](OC(C)=O)[C@]4(CC)C=CCN5CC[C@]31[C@@H]54)C2 (some centres not stated) | 0.0943 µM (active) | – |
| Cc1csc(NC(=O)c2sc3nc4c(c(C(F)(F)F)c3c2N)CCC4)n1 | 13.7 µM (active) | – |
